# Data from PubChem BioAssay.
# Active and inactive are the calls of the source. No rule for the calls is given here.
# Assay: Brca1-Bard1 BiLC signal decrease – luminescence, single concentration, counter-screen for Mdm2/MdmX interaction inhibitor project, confirmation (AID 504668)
# Conditions: Brca1/Bard1 bimolecular luciferase complementation counterscreen, at 8 µM, hits give high values
row,Structure (SMILES),inhibition
1,O=C(Nc1cccc([N+](=O)[O-])c1)c1cc2ccccc2cc1O,31% (active)
2,CCc1ccc2c(c1)C1(NN=C(c3cccc4ccccc34)S1)C(=O)N2 (stereo not given),30% (active)
3,CN1CCN(c2cc(N3CCN(C(=O)c4ccco4)CC3)c3c4c(onc24)-c2ccccc2C3=O)CC1,24.3% (active)
4,COc1ccc(NC(=O)c2cc3c(CO)cnc(C)c3oc2=Nc2cccc(F)c2)c(OC)c1,27.9% (active)
5,O=C1Nc2cccnc2N(C(=O)CCl)c2ccccc21,31.2% (active)
6,Oc1ccccc1C1CC(c2cccs2)=NC(c2ccc(Cl)cc2)N1 (stereo not given),28.5% (active)
7,CN(C)CCCNC(=O)/C(=C\c1ccc(-c2ccc(Br)cc2)o1)NC(=O)c1ccccc1,29.2% (active)
8,C/C(=N\Nc1nc(-c2ccccn2)nc2ccccc12)c1ccc(F)cc1,34.4% (active)
9,C/C(=N\NC(=O)c1cccc2ccccc12)c1ccccn1,29.9% (active)
10,O=C(CCCN1C(=O)/C(=C\c2ccccc2)SC1=S)Nc1ccc(O)cc1,33.2% (active)
11,Cc1cccn2c(=O)c3cc(C(=O)NCCN4CCOCC4)c(=N)n(Cc4ccc(F)cc4)c3nc12,34.8% (active)
12,Cc1cc(C)cc(NC(=O)CSc2ccc(-c3ccccn3)nn2)c1,31.7% (active)
13,CCC(C)n1c(=O)c(C(=O)Nc2ccccc2S(N)(=O)=O)c(O)c2ccccc21 (stereo not given),30.8% (active)
14,O=C(CCCN1C(=O)/C(=C\c2ccccc2)SC1=S)Nc1ccccc1O,30.3% (active)
15,Cc1nc(-n2[nH]c3c(c2=O)CCCC3)[nH]c(=O)c1Cc1ccccc1,30.8% (active)
16,CCN(CC)S(=O)(=O)c1ccc2c(c1)C(=NO)c1cc(S(=O)(=O)N(CC)CC)ccc1-2,23.7% (active)
17,Cc1ccc(-c2oc3ccccc3c(=O)c2O)cc1,24.8% (active)
18,O=c1nc(Nc2ccc(OCc3ccccc3)cc2)sc2ncccc12,23.4% (active)
19,O=C(Nc1c2ccccc2nc2ccccc12)C(Cl)(Cl)Cl,33.7% (active)
20,C/C(=N\NC(=O)c1nnn(-c2nonc2N)c1CN1CCc2ccccc21)c1ccccc1O,31.1% (active)

row,Structure (SMILES),inhibition
1,CCC(NC(=O)Nc1nnc(C(F)(F)F)s1)(C(F)(F)F)C(F)(F)F,26.3% (active)
2,CC1CCN(S(=O)(=O)c2ccc(C(=O)Nc3nnc(-c4ccco4)o3)cc2)CC1,34.2% (active)
3,COc1ccc(Nc2ccnc3ccccc23)cc1,33.7% (active)
4,O=C(Nc1ccc(Cl)c([N+](=O)[O-])c1)C(Sc1ccccc1)c1ccccc1 (stereo not given),24.1% (active)
5,CC1CCN(CCCNC(=O)c2ccc3c(Cl)c4c(nc3c2)CCCC4)CC1,30.3% (active)
6,C=CCNC(=S)N/N=C(\C)c1ccccn1,31.6% (active)
7,Cc1cc(C)nc(SCc2ccc(C(=O)N/N=C/c3cccc(O)c3O)cc2)n1,35.2% (active)
8,CC(Oc1cccc(Br)c1)C(=O)NNC(=O)c1ccccn1 (stereo not given),35.8% (active)
9,COc1cccc(C(NC(C)=O)c2ccc3cccnc3c2O)c1 (stereo not given),29.3% (active)
10,CCc1ccc(S(=O)(=O)/N=C2\C=C(Nc3ccc(C(=O)O)cc3)C(=O)c3ccccc32)cc1,33.2% (active)
11,O=C(CN1C(=O)/C(=C/c2ccccc2)SC1=S)N1CCN(CCc2ccccn2)CC1,24.3% (active)
12,Cc1cc(SCC(=O)N/N=C/c2ccc(O)cc2O)nc2ccccc12,32.4% (active)
13,CCOC(=O)c1c(CN(C)C)n(C)c2c(O)c(N=NC(N)=O)c3ccc(Br)cc3c12,27.9% (active)
14,CCN(CC)CCNc1cc(C)nc2c1C(=O)C(=O)C=C2N1CCCCC1,28.9% (active)
15,Cc1cc(Br)cc(/C=N/NC(=O)c2ccc3c(c2)OCO3)c1O,33% (active)
16,O=C(N/N=C/c1ccc(O)c2ncccc12)c1cccc(Br)c1,32.5% (active)
17,CCOc1cccc2sc(NC(=O)CCS(=O)(=O)c3ccccc3)nc12,35.4% (active)
18,Cc1ccc(C(=O)Nc2nc(-c3ccccn3)cs2)cc1S(=O)(=O)N1CCOCC1,23.2% (active)
19,CCOc1ccccc1CNC(=O)C1CCCN(c2nnc(C)c3c(C)n(-c4ccccc4)nc23)C1 (stereo not given),33.6% (active)
20,Cc1ccc(-n2nc(C)c3c(C)c(CCC(=O)Nc4ccc(CN5CCCC5)cc4)c(C)nc32)cc1,25.5% (active)
